# Bioassay records from PubChem BioAssay.
# USP1 inh – inhibitors of human USP1/UAF1 deubiquitinase | recombinant USP1/UAF1, Ub-Rhodamine cleavage fluorescence | Potency, µM (highest dose often 57.1 µM), inactives show at the top dose activity change, negative = inhibition, usual class: inhibitors | 0.23% of 390,000 active | AID 743255; note: potency is the fitted concentration of half-maximal effect; nearly all actives have a fitted effect of over 60% in size
#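 In this screen, compounds sit with the deubiquitinase complex (1nM) for 15 min at room temperature before Ub-Rho is added at 150nM final. Fluorescence rise is then followed for 6 reads every 60 seconds.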
# Tau ThT inhib – inhibitors of human tau fibril formation, thioflavin T binding; P10636; 2.1% of 270,000 active; Potency, µM (titrated, usually from 57.4 µM), for the others: at the highest dose activity, negative = inhibition, actives largely listed as inhibitors; recombinant tau K18 P301L, heparin-induced fibrillization, ThT fluorescence; note: potency is the fitted concentration of half-maximal effect; nearly all actives have a fitted effect of over 55% in size
# Target sequence (P10636 561-689 P618L limits assumed): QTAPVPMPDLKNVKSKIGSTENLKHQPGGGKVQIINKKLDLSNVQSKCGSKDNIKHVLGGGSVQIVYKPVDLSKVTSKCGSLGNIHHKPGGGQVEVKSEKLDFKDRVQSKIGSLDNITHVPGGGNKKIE
#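 Using a mix of unlabeled (15 uM) and Alexa 594-labeled (0.24 uM) tau K18 P301L, heparin-triggered fibrillization over 6 hr at 37 C was scored by ThT fluorescence.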
# Tau fluor cs – counter-screen for tau fibril formation inhibitors. tau K18 P301L (four-repeat tau fragment) Alexa594 fluorescence, heparin fibrillization. Potency, µM (top dose mostly 57.7 µM), for inactives: at the top dose activity change, negative = decrease. 0.93% of 280,000 active; note: potency is the fitted concentration of half-maximal effect; nearly all actives have a fitted effect of over 55% in size
#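 Human K18 P301L tau (15 uM unlabeled plus 0.24 uM Alexa 594-labeled, final) in 100 mM sodium acetate pH 7 was mixed with compound and 20 uM heparin and incubated 6 hr at 37 C.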
# Tau fibril FP – blocks human tau fibril formation measured by polarization; P10636; K18 P301L tau heparin fibrillization, Alexa594 FP, 6 h; Potency, µM (doses to about 57.7 µM), for inactives: at the top dose activity, negative = inhibition, most hits filed as inhibitors; 0.39% of 280,000 active; AID 1468; note: potency is the fitted concentration of half-maximal effect; nearly all actives have a fitted effect of over 55% in size
#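 Human K18 P301L fragment (15 uM unlabeled plus 0.24 uM Alexa 594-labeled) in 100 mM sodium acetate pH 7 with compound, aggregation induced by 20 uM heparin for 6 hr at 37 C. ThT (30 uM) added for 1 hr, then Alexa 594 FP read.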
# Coupling enz – inhibits coupling enzyme system, counter-screen for aldolase hits; coupling enzyme system counterscreen, AmpLite Red fluorescence; activity change, negative = inhibition, % at 58.2 µM, hits read low; 0.67% of 290,000 active; AID 2472; in the data active = activity change below about -30%
#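 Final compound at 57.5 uM, incubated 10 min at RT with coupling enzyme reagent (glyceraldehyde-3-phosphate), then 20 min with substrate and AmpLite Red detection. Fluorescence read at 525/598 nm; tests interference with the coupling assay, not aldolase inhibition.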
# * = called active by the depositor; ? = inconclusive; . = not tested or not shown; [ ] = remark or other dose. This is a sample that favours compounds with a hit; in the whole collection about 2.3% have one here. Unless noted, calls come from the whole dose curve; as a rule, active = well fitted curve in the direction sought with a large enough effect; inconclusive = small, poorly fitted or top-dose-only effect, or another doubt; inactive = no such curve, though single readings can be large; an effect the other way counts as inactive or inconclusive. % is set by controls: 0 for no effect and ±100 for the full control effect.
SMILES,USP1 inh,Tau ThT inhib,Tau fluor cs,Tau fibril FP,Coupling enz
COc1ccc(N(Cc2cccs2)C(=O)COc2cccc(Cl)c2)cc1,-12%,-10%,-17%,4%,.
Nc1ccc2c(c1)C(=O)c1ccccc1-2,-7%,.,.,.,.
Cc1ccc(Cl)cc1NC(=O)CSC(N)=O,-22%,32µM*,-18%,?,1
Cc1ccc(N=Nc2c(C)[nH]n(-c3ccccc3)c2=O)cc1Br,1%,.,.,.,-3
CCOC(=O)c1sc2cc([N+](=O)[O-])cc(SCC(=O)OC)c2c1N,-19%,7.1µM*,?,-9%,3
CCOc1ccc(N)cc1OC,-20%,?,-25%,-4%,-33*
Cc1ccc(-c2nnc(SCC(=O)NC(C)(C)C)nc2-c2ccc(C)cc2)cc1,-7%,0%,-6%,3%,.
O=c1ccc2cc3c([nH]c4ccc(Br)cc43)oc-2c1O,.,14µM*,?,?,-10
CCc1ncc(/C=C2\C(=O)Nc3ccccc32)[nH]1,-20%,13µM*,-7%,-6%,0
COC(=O)/C(=C1/Oc2cc(C)oc(=O)c2S1)C(F)(F)F,-17%,8.9µM*,-21%,?,0
CCOC(=O)C1CCCN(C(=O)COc2ccc(S(=O)(=O)N3CCOCC3)cc2)C1 (centres undefined),1%,.,.,.,.
O=C(O)c1cc(NN=Nc2ccc(Br)cc2)cc([N+](=O)[O-])c1,-7%,14µM*,-28%,1%,9
COc1ccc2c(c1)-c1c(sn(-c3ccc(OC)c(OC)c3)c1=S)C(C)(C)N2,-13%,?,?,13%,-3
CC(=O)N[C@H](C(=O)O)C(C)(C)SN=O,.,?,-5%,?,.
Cc1ccc(/C=C/C(=O)c2ccc(N3CCOCC3)cc2)s1,?,7.1µM*,?,-1%,-1
CN1C2CCC1/C(=C\c1ccccc1)C(=O)/C2=C\c1ccccc1,-16%,16µM*,-25%,?,3
Cc1cc(C(=O)COC(=O)c2cc(O)c3ccccc3c2O)c(C)n1CC1CCCO1 (centres undefined),?,14µM*,?,?,-46*
O=S1(=O)N=C(Nc2ccc(O)cc2)c2ccccc21,5%,-3%,-9%,8%,0
COC(=O)C1=C[C@@H](C(=O)OC)[C@@H]2C3=C(C(=O)[C@@]2(C)NC(=O)c2ccccc2)[C@H](C)[C@@H]2C(=O)N(Cc4ccccc4)C(=O)[C@@H]2[C@@H]3C1,.,.,.,.,2
Cc1ccc(C(=O)NNc2cc(N3CCCC3)nc(N3CCCC3)n2)cc1,14µM*,?,-18%,-1%,-10
CC(=O)c1cccc(Nc2nc(-c3ccccc3)nc3ccccc23)c1,-13%,.,.,.,1
O=C(c1ccc2c(c1)N(Cc1cccc(Cl)c1)C(=O)c1ccccc1S2=O)N1CCC(Cc2ccccc2)CC1 (centres undefined),-13%,-9%,-9%,-2%,.
CC(=O)c1cc2c(cc1NC(=O)C1CN(C(C)=O)c3ccccc3O1)OCO2 (centres undefined),-23%,.,.,.,.
COc1ccc(/C=N/Nc2nnc(-c3ncc[nH]3)c3ccccc23)cc1,-15%,?,-21%,6%,2
COC(=O)C1=CC(C(=O)c2cccs2)=NN(c2ccc(OC)cc2)C1C(=O)OC (centres undefined),?,14µM*,?,-4%,0
SMILES,USP1 inh,Tau ThT inhib,Tau fluor cs,Tau fibril FP,Coupling enz
COc1cc(NC(=O)COC(=O)CO/N=C(\C)c2ccc3c(c2)OCO3)cc(OC)c1OC,-5%,.,.,.,.
Cc1cccn2c(=O)c(C(=O)N3CCN(c4ccc(Cl)cc4)CC3)cnc12,-26%,6%,4%,1%,.
Cn1c(N)c(C(=O)COC(=O)C2CCCN2C(=O)c2cccs2)c(=O)n(C)c1=O (centres undefined),-14%,-4%,-1%,-4%,5
O=C(CCC(=O)Nc1ccc(F)cc1)N/N=C/c1cccc(Br)c1,-12%,.,.,.,-31*
CCCOC(=O)c1cccc(Nc2nc(CCC)cc(=O)[nH]2)c1,-24%,-6%,?,22µM*,.
Cc1[nH]c2ccccc2c1/C=N/NC(=O)c1cccc(Br)c1,-14%,.,.,.,0
CC(C)C1=C2OC(N)=C(C#N)C(C#N)=C2C(C)CC1 (centres undefined),?,7%,-1%,-3%,-39*
Cc1ccc2nc(/C(C#N)=C\c3ccc(Oc4ccc([N+](=O)[O-])cn4)cc3)[nH]c2c1,-11%,5µM*,?,3%,1
CCOC(=O)c1ccc(NC(=O)c2c(NCc3cccs3)sc3c2CCCCC3)cc1,?,22µM*,-26%,?,.
CCn1cc(/C=N/NC(=O)c2ccc(C#N)cc2F)c2ccccc21,3%,?,?,7%,-32*
Cc1ccc(Cl)cc1N1CCN(C(=O)c2ccccc2SCC(=O)N2CCCC2)CC1,-25%,.,.,.,.
CCn1c2ccccc2c2cc(NC(=O)c3ccco3)ccc21,0%,?,25µM*[quencher],17%,-7
CC1(C)CC(=O)C2=C(C1)N(c1ccc(F)cc1)C(N)=C(C#N)C2c1cccs1 (centres undefined),2%,-2%,-9%,3%,.
Nc1cc(S(=O)(=O)Nc2ccc(Cl)cc2)ccc1N1CCOCC1,-9%,-15%,-14%,-13%,2
Cc1cccc(N2C(=O)CSC23C(=O)N(CC(=O)NCCc2ccccc2)c2ccccc23)c1 (centres undefined),-31%,0%,-12%,-1%,.
CC(NC(=O)c1ccc2c(c1)CCN2S(=O)(=O)c1ccc(Cl)cc1)c1ccccc1 (centres undefined),-15%,-2%,-22%,-10%,.
CC(=O)N1CCN(c2cc(N3CCc4ccccc4C3)c(F)cc2[N+](=O)[O-])CC1,-18%,16µM*,-23%,3%,-4
Cc1cc(C2=CC(C)(c3cc(C)oc3C)Nc3nc(C(F)(F)F)nn32)c(C)o1 (centres undefined),.,28µM*,-11%,?,-12
COc1ccc(N2C(=O)CC(Sc3ccccc3C(=O)O)C2=O)c([N+](=O)[O-])c1 (centres undefined),-28%,14µM*,?,-8%,-1
COCCNC(=O)CN(C(=O)CCC(=O)Nc1ccccn1)c1ccc(F)c(Cl)c1,.,6.3µM*,?,7%,2
Cc1ccc(N=c2ssnc2Cl)cc1,-14%,14µM*,-25%,?,5
COc1ccc(N2CCN(C(CNC(=O)CC(C)C)c3ccc4c(c3)OCO4)CC2)cc1 (centres undefined),-5%,-8%,-18%,?,.
NC(=O)c1ccsc1N,.,20µM*,-25%,32µM*,-11
